Measurements reported in PubChem BioAssay AID1159580 (chemical genetic matrix, 2015).
Where “and” joins values, the source holds several entries; their conditions need not be identical. Equal values may be shown once. The campaign covered roughly 5,500 compounds. About 2,000 (36%) were called active. About 18% were inconclusive and are not listed. Rule as the data show it: active = normalized growth mostly below about 0.91 (no sharp cut-off); inconclusive = no clear call, values can overlap the other calls; inactive = mostly above about 0.92. The list shows a part of the results.

Experiment: chemical genetic growth profiling, strain panel (AID 1159580);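 also: tested at 20 µM; growth read once vehicle control cultures reached saturation at 30 °C; 1 = growth at the plate median or of vehicle wells; lower values mean less growth of the strain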
Details: S. cerevisiae deletion strains, growth OD

Measured: normalized growth

O=C(O)CCC(=O)OC[C@@H](NC(=O)C(Cl)Cl)[C@H](O)c1ccc([N+](=O)[O-])cc1
inactive: locus YAL021C, strain ccr4, active compounds read low 0.99 | locus YAL026C, strain drs2, active compounds read low 0.993 | locus YAL030W, strain snc1, active compounds read low 0.981 | locus YBL061C, strain skt5, active compounds read low 0.971 | locus YBR009C, strain hhf1, active compounds read low 0.956 | locus YBR021W, strain FUR4, active compounds read low 1.02 | locus YBR023C, strain chs3, active compounds read low 0.976 | locus YBR171W, strain sec66, active compounds read low 0.962 | locus YBR229C, strain ROT2, active compounds read low 0.951 | locus YBR231C, strain swc5, active compounds read low 1 | locus YBR279W, strain paf1, active compounds read low 0.989 | locus YCL011C, strain gbp2, active compounds read low 0.942 | locus YCL016C, strain dcc1, active compounds read low 0.953 | locus YCL029C, strain bik1, active compounds read low 0.986 | locus YCL061C, strain MRC1, active compounds read low 0.981 | locus YCL069W, strain vba3, active compounds read low 0.982 | locus YCR088W, strain abp1, active compounds read low 0.986 | locus YDL005C, strain med2, active compounds read low 0.984 | locus YDL035C, strain GPR1, active compounds read low 0.974 | locus YDL040C, strain nat1, active compounds read low 0.996 | locus YDL074C, strain BRE1, active compounds read low 0.98 | locus YDL101C, strain DUN1, active compounds read low 0.995 | locus YDL134C, strain PPH21, active compounds read low 0.964 | locus YDL185W, strain tfp1, active compounds read low 0.96 | locus YDL192W, strain arf1, active compounds read low 0.979 | locus YDR001C, strain nth1, active compounds read low 0.975 | locus YDR069C, strain doa4, active compounds read low 1.01 | locus YDR101C, strain arx1, active compounds read low 0.963 | locus YDR137W, strain rgp1, active compounds read low 0.963 | locus YDR150W, strain NUM1, active compounds read low 0.982 | locus YDR159W, strain sac3, active compounds read low 0.997 | locus YDR162C, strain NBP2, active compounds read low 0.93 | locus YDR195W, strain ref2 1 | locus YDR297W, strain sur2, active compounds read low 0.964 | locus YDR318W, strain mcm21, active compounds read low 0.99 | locus YDR334W, strain swr1, active compounds read low 0.945 | locus YDR335W, strain msn5, active compounds read low 0.973 | locus YDR388W, active compounds read low 0.983 | locus YDR392W, strain spt3, active compounds read low 0.914 | locus YDR502C, strain sam2, active compounds read low 0.991 | locus YEL003W, strain gim4, active compounds read low 0.982 | locus YEL037C, strain rad23, active compounds read low 0.991 | locus YEL061C, strain CIN8 (second series), active compounds read low 0.987 | locus YEL061C, strain CIN8, active compounds read low 0.988 | locus YER015W, strain faa2, active compounds read low 0.989 | locus YER016W, strain bim1, active compounds read low 0.988 | locus YER110C, active compounds read low 0.964 | locus YER111C, strain swi4, active compounds read low 0.982 | locus YER155C, strain BEM2 (second series), active compounds read low 1.04 | locus YER155C, strain BEM2, active compounds read low 0.989 | locus YER167W, strain BCK2, active compounds read low 0.997 | locus YFR010W, strain ubp6, active compounds read low 0.979 | locus YGL078C, strain dbp3, active compounds read low 0.995 | locus YGL167C, strain pmr1, active compounds read low 0.974 | locus YGL173C, strain kem1, active compounds read low 0.967 | locus YGL227W, strain vid30, active compounds read low 0.977 | locus YGL240W, strain doc1, active compounds read low 1 | locus YGL248W, strain PDE1, active compounds read low 1.01 | locus YGL253W, strain hxk2, active compounds read low 0.968 | locus YGR135W, strain pre9, active compounds read low 1.03 | locus YGR229C, strain SMI1, active compounds read low 0.969 | locus YGR252W, strain gcn5, active compounds read low 1.07 | locus YHR013C, strain ard1, active compounds read low 0.955 | locus YHR027C, strain rpn1, active compounds read low 0.956 | locus YHR030C, strain SLT2, active compounds read low 0.974 | locus YHR079C, strain IRE1 (second series), active compounds read low 0.989 | locus YHR079C, strain IRE1, active compounds read low 0.961 | locus YHR094C, strain hxt1, active compounds read low 0.979 | locus YHR129C, strain ARP1, active compounds read low 0.982 | locus YHR142W, strain chs7, active compounds read low 0.926 | locus YHR200W, strain rpn10, active compounds read low 0.981 | locus YIL066C, strain RNR3, active compounds read low 0.947 | locus YIL073C, strain SPO22, active compounds read low 0.988 | locus YIL125W, strain kgd1, active compounds read low 0.983 | locus YIR030C, strain dcg1, active compounds read low 0.98 | locus YJL092W, strain hpr5, active compounds read low 0.981 | locus YJL095W, strain BCK1 (second series), active compounds read low 0.972 | locus YJL095W, strain BCK1, active compounds read low 1.04 and 0.971 | locus YJL115W, strain asf1, active compounds read low 0.969 | locus YJL129C, strain trk1, active compounds read low 0.968 | locus YJL134W, strain LCB3, active compounds read low 0.982 | locus YJL154C, strain vps35, active compounds read low 0.975 | locus YJL164C, strain tpk1, active compounds read low 0.968 | locus YJL166W, strain qcr8, active compounds read low 0.964 | locus YJL168C, strain set2, active compounds read low 0.983 | locus YJL187C, strain SWE1 (second series), active compounds read low 1 | locus YJL187C, strain SWE1, active compounds read low 0.975
